Results as given in PubChem BioAssay AID1159580 (chemical genetic matrix, 2015).
Screen size: about 5,500 compounds; about 2,000 (36%) were called active. About 18% were inconclusive and are not listed. Rule as the data show it: active = normalized growth mostly below about 0.91 (no sharp cut-off); inconclusive = no clear call, values can overlap the other calls; inactive = mostly above about 0.92. The list shows a part of the results.

Experiment: chemical genetic growth profiling, strain panel (AID 1159580);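 also: tested at 20 µM; growth read once vehicle control cultures reached saturation at 30 °C; 1 = growth at the plate median or of vehicle wells; lower values mean less growth of the strain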
Conditions: S. cerevisiae deletion strains, growth OD

Measured: normalized growth

O=S(=O)(O)O
inactive: locus YAL021C, strain ccr4, active compounds read low 0.973 | locus YAL026C, strain drs2, active compounds read low 0.983 | locus YAL030W, strain snc1, active compounds read low 0.985 | locus YBL061C, strain skt5, active compounds read low 0.975 | locus YBR009C, strain hhf1, active compounds read low 0.991 | locus YBR023C, strain chs3, active compounds read low 0.98 | locus YBR171W, strain sec66, active compounds read low 0.961 | locus YBR231C, strain swc5, active compounds read low 0.976 | locus YBR279W, strain paf1, active compounds read low 0.985 | locus YCL011C, strain gbp2, active compounds read low 0.965 | locus YCL016C, strain dcc1, active compounds read low 0.981 | locus YCL061C, strain MRC1, active compounds read low 0.993 | locus YCL069W, strain vba3, active compounds read low 0.969 | locus YCR088W, strain abp1, active compounds read low 0.956 | locus YDL005C, strain med2, active compounds read low 0.954 | locus YDL040C, strain nat1, active compounds read low 0.988 | locus YDR001C, strain nth1, active compounds read low 0.987 | locus YDR069C, strain doa4, active compounds read low 0.964 | locus YDR137W, strain rgp1, active compounds read low 1.01 | locus YDR159W, strain sac3, active compounds read low 0.985 | locus YDR195W, strain ref2 1 | locus YDR297W, strain sur2, active compounds read low 0.976 | locus YDR334W, strain swr1, active compounds read low 0.976 | locus YDR335W, strain msn5, active compounds read low 0.978 | locus YDR392W, strain spt3, active compounds read low 0.914 | locus YEL003W, strain gim4, active compounds read low 0.988 | locus YEL037C, strain rad23, active compounds read low 0.969 | locus YEL061C, strain CIN8 (second series), active compounds read low 0.971 | locus YER015W, strain faa2, active compounds read low 0.975 | locus YER016W, strain bim1, active compounds read low 0.983 | locus YER111C, strain swi4, active compounds read low 0.967 | locus YER155C, strain BEM2 (second series), active compounds read low 0.976 | locus YFR010W, strain ubp6, active compounds read low 0.973 | locus YGL167C, strain pmr1, active compounds read low 0.973 | locus YGL173C, strain kem1, active compounds read low 0.962 | locus YGL227W, strain vid30, active compounds read low 0.961 | locus YGL240W, strain doc1, active compounds read low 0.982 | locus YGL253W, strain hxk2, active compounds read low 0.969 | locus YHR013C, strain ard1, active compounds read low 0.96 | locus YHR027C, strain rpn1, active compounds read low 0.978 | locus YHR030C, strain SLT2, active compounds read low 1.04 | locus YHR079C, strain IRE1, active compounds read low 1.06 | locus YHR142W, strain chs7, active compounds read low 0.961 | locus YJL092W, strain hpr5, active compounds read low 0.95 | locus YJL095W, strain BCK1 (second series), active compounds read low 0.981 | locus YJL095W, strain BCK1, active compounds read low 1.06 | locus YJL115W, strain asf1, active compounds read low 0.981 | locus YJL129C, strain trk1, active compounds read low 0.961 | locus YJL154C, strain vps35, active compounds read low 0.977 | locus YJL164C, strain tpk1, active compounds read low 0.983 | locus YJL166W, strain qcr8, active compounds read low 0.977 | locus YJL187C, strain SWE1, active compounds read low 0.981 | locus YJR066W, strain TOR1, active compounds read low 0.967 | locus YKL160W, strain elf1, active compounds read low 0.987 | locus YKR026C, strain gcn3, active compounds read low 0.975 | locus YKR091W, strain srl3, active compounds read low 0.977 | locus YLL001W, strain dnm1, active compounds read low 0.992 | locus YLL026W, active compounds read low 0.966 | locus YLL041C, strain sdh2, active compounds read low 0.988 | locus YLR027C, strain aat2, active compounds read low 0.985 | locus YLR113W, strain HOG1, active compounds read low 0.992 | locus YLR221C, strain rsa3, active compounds read low 0.979 | locus YLR258W, strain gsy2, active compounds read low 0.98 | locus YLR262C, strain YPT6 (second series), active compounds read low 1 | locus YLR320W, strain mms22, active compounds read low 0.969 | locus YLR342W, strain FKS1, active compounds read low 0.955 | locus YLR357W, strain rsc2, active compounds read low 0.951 | locus YLR370C, strain arc18, active compounds read low 0.965 | locus YLR384C, strain iki3, active compounds read low 0.977 | locus YML120C, strain ndi1, active compounds read low 0.979 | locus YMR058W, strain fet3, active compounds read low 0.985 | locus YMR125W, strain sto1, active compounds read low 0.944 | locus YMR129W, active compounds read low 0.99 | locus YMR205C, strain PFK2, active compounds read low 0.976 | locus YMR231W, strain pep5, active compounds read low 0.956 | locus YNL071W, strain lat1, active compounds read low 0.959 | locus YNL183C, strain NPR1, active compounds read low 0.986 | locus YNL209W, strain ssb2, active compounds read low 0.975 | locus YNL248C, strain rpa49, active compounds read low 0.978 | locus YNL322C, strain KRE1 (second series), active compounds read low 0.966 | locus YNR049C, strain mso1, active compounds read low 0.983 | locus YOR001W, strain rrp6, active compounds read low 0.964 | locus YOR070C, strain gyp1, active compounds read low 0.974 | locus YOR080W, strain dia2, active compounds read low 0.968 | locus YOR083W, strain WHI5, active compounds read low 0.986 | locus YOR106W, strain vam3, active compounds read low 0.934 | locus YOR231W, strain MKK1, active compounds read low 1.02 | locus YOR265W, strain rbl2, active compounds read low 0.981 | locus YOR270C, strain vph1, active compounds read low 1 | locus YOR290C, strain snf2, active compounds read low 0.982 | locus YPL051W, strain arl3, active compounds read low 0.981 | locus YPL078C, strain atp4, active compounds read low 0.982 | locus YPL106C, strain sse1, active compounds read low 0.946 | locus YPL240C, strain hsp82, active compounds read low 0.957 | locus YPL256C, strain CLN2, active compounds read low 1.06
